# Reference: PubChem BioAssay AID1851 (National Center for Advancing Translational Sciences (NCATS), 2009)
# Several values for one entry are separate records, joined by “and”; a condition that tells them apart may be missing. Identical values can stand only once. About 2,600 (16%) of roughly 16,000 compounds were called active. About 20% were inconclusive and are not listed. Calls come from the whole dose curve; as a rule, active = well fitted curve in the direction sought with a large enough effect; inconclusive = small, poorly fitted or top-dose-only effect, or effect the other way; inactive = no such curve, though single readings can be large or run the other way. The list is a sample of the results. Where a structure was tested more than once in an assay, its records may differ in their call.
# Target: Cytochrome P450 2D6 (Homo sapiens) (UniProt P10635)
# Sequence (P10635 whole entry, looked up): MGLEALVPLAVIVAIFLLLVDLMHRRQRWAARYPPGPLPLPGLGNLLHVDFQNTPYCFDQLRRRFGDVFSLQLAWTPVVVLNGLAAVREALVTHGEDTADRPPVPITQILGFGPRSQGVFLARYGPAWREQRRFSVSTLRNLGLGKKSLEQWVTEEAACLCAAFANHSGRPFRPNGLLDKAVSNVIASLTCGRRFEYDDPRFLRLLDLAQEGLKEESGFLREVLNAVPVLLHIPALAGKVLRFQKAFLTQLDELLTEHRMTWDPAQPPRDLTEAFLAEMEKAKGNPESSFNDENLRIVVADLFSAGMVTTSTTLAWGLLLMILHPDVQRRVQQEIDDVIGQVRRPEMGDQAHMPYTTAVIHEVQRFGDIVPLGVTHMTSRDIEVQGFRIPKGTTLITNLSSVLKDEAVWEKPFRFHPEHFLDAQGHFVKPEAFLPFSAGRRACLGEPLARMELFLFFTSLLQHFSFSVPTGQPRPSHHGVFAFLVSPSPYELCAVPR
# Assay: Cytochrome panel assay with activity outcomes
# Conditions: recombinant CYP, pro-luciferin dealkylation, luminescence, p450-cyp2d6; series mostly up to 57.1 µM; activity, negative = inhibition: at the top concentration
# % is set by controls: 0 for no effect and ±100 for the full control effect.
Structure (SMILES),"activity, negative = inhibition",AC50
O=C(CN1CCN(S(=O)(=O)c2ccccc2)CC1)NC(=O)NCc1ccccc1,30.7% (inactive),
CCCCC1=NN2C(=N)CC(=O)N=C2S1,-6.74% (inactive),
CC(=O)N1CCC2(CCN(Cc3ccncc3)CC2)CC1,-7.43% (inactive),
Oc1oc(-c2ccccc2)nc1C=Nc1ccccc1,4.46% (inactive),
CCOC(=O)c1cc(-c2ccccc2)sc1NC(=O)c1ccc(OC)cc1,-3.83% (inactive),
CCCC(=O)Nc1nnc(CCN2CCCCC2)s1,,15.8 µM (active)
C/C(N)=C(/C#N)C(=O)CSc1nnc(COc2cc(C)ccc2C)o1,0.41% (inactive),
CSc1nc(N)c2ncn([C@H]3O[C@H](COP(=O)(O)OP(=O)(O)O)[C@@H](O)[C@@H]3O)c2n1,1.14% (inactive),
COc1ccc2sc3ccccc3c(=O)c2c1OC,-15.6% (inactive),
N#Cc1ccccc1-c1ccc2ncnc(N3CCNCC3)c2c1,-13.2% (inactive),
Cc1cc([N+](=O)[O-])c(C)c(Br)c1C,-1.18% [at 11.4 µM] (inactive),
O=C(Nc1cc(C(F)(F)F)ccc1-n1cncn1)c1ccc(Br)cc1,-9.04% (inactive),
CCOC(=O)C(C(=O)NCc1ccc(C)cc1)c1ncc(C(F)(F)F)cc1Cl (stereo not drawn),-3.02% (inactive),
Cn1c(Cc2cccc3ccccc23)nnc1SCC(=O)N1CCN(c2ccccc2)CC1,-4.52% (inactive),
Cc1[nH]c(N)nc(=S)c1CCC(=O)O,5.35% [at 11.4 µM] (inactive),
O=C(CSc1c[nH]c2ccccc12)N1CCOCC1,-28.8% (inactive),
COC(=O)[C@@]1(Cc2ccc(OC)cc2)[C@H]2c3cc(C(=O)N4CCCC4)n(CCCNc4ncc(C(F)(F)F)cc4Cl)c3C[C@H]2CN1C(=O)c1ccccc1,-12.2% (inactive),
CS(=O)(=O)Nc1cccc(-c2nc(NCc3cccnc3)c3ccccc3n2)c1,,20 µM (active)
Cc1nc2cnc(Oc3cccc(Cl)c3)nc2n(CCC#N)c1=O,-5.99% (inactive),
COc1ccc(/C=C2\N=C(SC)N(C)C2=O)cc1,-32.1% (inactive),
c1cncc(-c2cncnc2NC2CCNCC2)c1,-6.86% (inactive),
c1ccc2nc(-c3ccncc3)ccc2c1,,15.8 µM (active)
Oc1ccccc1-c1cc(-c2ccccc2)no1,-29.9% (inactive),
O=C(c1cccc(F)c1)N1CCC[C@@]2(CCN(c3cccc(-c4ccccc4)c3)C2)C1,-12.7% (inactive),
COc1cc2c(cc1OC)CN(CC(=O)Nc1ccc3c(c1)OCO3)CC2,,8.91 µM (active)
COc1cccc(Cn2c(=O)c(-c3cn(C)c4ccccc34)nc3cnc(OC)nc32)c1,-6.37% (inactive),

Structure (SMILES),"activity, negative = inhibition",AC50
Cc1ccc(S(=O)(=O)N[C@H]2COC(=O)C/C=C\[C@@H](C)COC(=O)C/C=C\[C@@H]2C)cc1,15.5% [at 11.4 µM] (inactive) and -2.8% [at 11.4 µM] (inactive),
Fc1ccc(C(OCCCc2cnc[nH]2)c2ccc(F)cc2)cc1,,0.631 µM (active)
Cn1cccc1C(=O)N1CCC2(CC1)CN(c1cccc(-c3ccccc3)c1)C2,-4.41% (inactive),
CN(C(=O)Cn1nnc(-c2cccc(C(F)(F)F)c2)n1)C1CCCCC1,27.7% (inactive),
Cc1cccc(OCCCC(=O)Nc2ccc(N3CCCCC3)cc2)c1,,0.891 µM (active)
Cn1cccc1C(=O)N1CCC2(CCN(C(=O)Nc3ccccc3)CC2)CC1,4.24% (inactive),
CC(C)(C)C(=O)NC(=S)NCCc1ccccc1,-7.67% (inactive),
C[C@H](NC(=O)Cn1cncn1)c1ccccc1,9.25% (inactive),
COC(=O)C1(CC(C)C)C=C2C(=C(c3ccccc3)C(=O)C2C)CN1 (stereo not drawn),-13.8% (inactive),
CCCOc1ccc(Cn2c(C)nc([N+](=O)[O-])c2SCC(O)COC)cc1[N+](=O)[O-] (stereo not drawn),,12.6 µM (active)
Cc1nn(C)cc1C(=O)NNC(=S)Nc1ccccc1,-1.67% (inactive),
CN(C)c1nc(N)c(C(=O)N=C(N)N)nc1Cl,-8.15% (inactive),
O=C(Nc1cccc(-c2cn3cccnc3n2)c1)c1ccco1,,inactive
C[C@@H]1CCC[C@H](C)N1NC(=O)c1ccc(Cl)c(S(N)(=O)=O)c1,-4.56% [at 25.6 µM] (inactive),
CN1CCC2(CC1)CCN(C(=O)c1cc(C(F)(F)F)cc(C(F)(F)F)c1)CC2,0.0116% (inactive),
COC(=O)c1cnn(C(=O)c2ccccc2Br)c1N,-7.26% (inactive),
CCCC(O)(CCC)C(=O)NN1CCCCC1,17.5% (inactive),
CN1CCN(c2ncc3nc(-c4ccccc4)c(=O)n(Cc4ccc(F)cc4)c3n2)CC1,-0.95% (inactive),
O=[N+]([O-])c1ccc2nc(-c3ccc(Cl)cc3)n(OCc3ccccc3)c2c1,-6.03% (inactive),
CC(=O)NS(=O)(=O)c1ccc(NC(=O)NC2CCCCC2)cc1,-8.87% (inactive),
O=C(NCc1ccccc1)C12CN(Cc3ccccc3)CC1C(c1cccc([N+](=O)[O-])c1)=NO2 (stereo not drawn),,5.01 µM (active)
CCCn1nnc(NC(=O)Cc2ccccc2)n1,-9.5% (inactive),
COC(=O)c1ccccc1NC(=O)CSc1nnc(C(CO)NC(=O)c2ccccc2Cl)n1C (stereo not drawn),-3.42% (inactive),
Cc1cnn(CCC(=O)NNC(=S)Nc2cccc(Cl)c2)c1,-13.5% (inactive),
COc1ccc(NC(=O)N2CCC3(CC2)CCN(C(=O)c2cccn2C)CC3)cc1,-19.6% (inactive),
CC(=O)Nc1ccnc(-c2cccnc2)n1,-2.93% (inactive),

Structure (SMILES),"activity, negative = inhibition",AC50
Cc1ccc(Oc2nc(-c3ccccc3)ncc2S(C)(=O)=O)cc1,-12.2% (inactive),
Cc1ccc(S(=O)(=O)N2CCN(C(=O)c3ccccc3)C2C(C)C)cc1 (stereo not drawn),,14.1 µM (active)
COc1ccc2[nH]cc(CCNc3ncncc3-c3ccccc3OC)c2c1,,1.26 µM (active)
CN(C)c1ccnc(Oc2ccc(Cl)cc2)c1C#N,,5.01 µM (active)
COC(=O)[C@H](C)NC(=O)C/C=C\[C@@H](C)[C@H]1C=C[C@H](O)[C@@H](CO)O1,3.59% [at 11.4 µM] (inactive),
Cn1c(=O)c2c(nc(NCCNc3nc4c(c(=O)n(C)c(=O)n4C)n3C)n2C)n(C)c1=O,14.2% [at 11.4 µM] (inactive),
O=C(O)c1ccc(NS(=O)(=O)Cc2ccccc2)cc1,0.0348% [at 11.4 µM] (inactive),
COc1ccc(NC(=O)C2CC(=O)NC3=C2C(=O)CC(C)(C)C3)cc1 (stereo not drawn),8.12% (inactive),
Cc1cc(NC(=O)NC(=O)c2ccc(F)cc2F)n[nH]1,-17.9% (inactive),
CC1=NS(=O)(=O)c2cc(Cl)ccc2N1,,inactive and 7.94 µM (active)
CC(C)(C)NC(=O)C(=O)NNC(=O)c1ccccc1,29.3% (inactive),
COc1cccc2c1OC1(C)CC2/C(=C(\C)O)C(=O)N1 (stereo not drawn),7.2% (inactive),
Cc1nc(SCc2cccc(Oc3ccccc3)c2)n[nH]1,,14.1 µM (active)
Cn1ncc(C#N)c1/N=C/N1CCCCCC1,3.27% (inactive),
COc1ccccc1-c1cc(NCc2ccccc2)ncn1,,20 µM (active)
COCCNc1ncnc2ccc(-c3c(C)noc3C)cc12,-2.91% (inactive),
O=[N+]([O-])c1ccc(/C=N/N/C(=N/c2ccccn2)c2ccccn2)cc1,,inactive
CN(Cc1cc2ccccc2[nH]c1=O)S(C)(=O)=O,-11.9% (inactive),
O=C(Cc1ccccc1)Nc1nc2ccc(Cl)cc2c2nc(-c3ccco3)nn12,,10 µM (active)
O=C1O[C@H](CN2CCOCC2)CN1/N=C\c1ccc([N+](=O)[O-])o1,-18.9% [at 25.6 µM] (inactive),
O=C(Cn1cnc2ccccc2c1=O)Nc1nnc(SCc2ccccc2)s1,-15.3% (inactive),
Cc1ccc(SCCNC(=O)c2ccccc2)cc1,-18.3% (inactive),
O=[N+]([O-])c1ccc(Cl)c(-c2ccc(/C=N/c3c(-c4ccco4)nc4ccccn34)o2)c1,1.14% (inactive),
COc1ccccc1CCn1c(=O)c(-c2cn(C)c3ccccc23)nc2cncnc21,-10.1% (inactive),
CSc1nsc(/C=C/Nc2ccc(Cl)cc2)c1C#N,-20.6% (inactive),
CCOc1ccc(C(=O)O)cc1OC,14.4% (inactive),

Structure (SMILES),"activity, negative = inhibition",AC50
COc1ccc(NC(=O)C2(c3ccc(NC(=O)c4ccc(OC(C)=O)cc4)cc3)CCCC2)cc1,-0.389% (inactive),
CNc1ncc(C(=O)c2ccccc2)s1,-7.9% (inactive),
CC1(C)OCC([C@H](O)C2=CCCCC2=O)CO1,9.36% [at 11.4 µM] (inactive),
CNC(=O)[C@@H]1O[C@@H](n2cnc3c(NCc4ccc(N)cc4)ncnc32)[C@@H](O)[C@H]1O,0.722% (inactive),
COc1cccc(/C=c2/s/c(=C(\C#N)C(=O)N3CCOCC3)n(-c3ccccc3)c2=O)c1,21.4% (inactive),
Cc1cc(C)n(-c2nc3ccccc3c(=O)n2OCc2ccc(Cl)cc2)n1,-58.9% (inactive),
COc1cccc2c1OC[C@@H](CO)[C@H]2N(C)C(=O)Nc1ccc(Cl)cc1Cl,,3.55 µM (active)
COCCNC(=O)c1ccc2c(c1)nc(C)n2-c1cc(OC)c(OC)c(OC)c1,-6.19% (inactive),
O=C(Nc1ccc(-c2nc3ccccc3o2)cc1)c1ccc(N2CCOCC2)c([N+](=O)[O-])c1,-4.29% (inactive),
CCCOc1ccc(/C=C/C(=O)Nc2ccc([N+](=O)[O-])cc2C)cc1OC,3.41% (inactive),
CC(C)(N)C(=O)N[C@@H]1C(=O)N2[C@@H]1SC(C)(C)[C@H]2C(=O)O,5.23% [at 11.4 µM] (inactive),
Cc1noc(C)c1CS(=O)(=O)c1ccc(Br)cc1,-11.4% (inactive),
C=CCNC(=S)N/N=C/c1ccc(-c2cc(Cl)ccc2Cl)o1,8.52% (inactive),
Cc1c(NC(=O)CN2CCN(c3ccccc3)CC2)c(=O)n(-c2ccccc2)n1C,2.48% (inactive),
CC1CC2(CCCCC2)N2C(=O)C(=O)c3cccc1c32 (stereo not drawn),,7.94 µM (active)
CC(C)=NO[C@@H](C)c1cc(-c2c(C)cc(C)cc2C)no1,-6.21% [at 11.4 µM] (inactive),
Cc1ncc(COP(=O)(O)O)c(C)c1O,11.2% [at 11.4 µM] (inactive),
CCCC[C@H](CC)CN=C(N)NC(N)=NCCCCCCN=C(N)NC(N)=NC[C@@H](CC)CCCC,,3.16 µM (active)
C#CCN(C)CCCOc1ccc(Cl)cc1Cl,,2 µM (active) and 398 nM (active)
COC(=O)Nc1nc2ccc(C(=O)c3cccs3)cc2[nH]1,0.0102% (inactive),
CC(=O)N1CCc2cc(S(=O)(=O)CCC(=O)Nc3c(C)n(C)n(-c4ccccc4)c3=O)ccc21,9.42% (inactive),
CCc1ccc(NC(=O)Cn2nc(C(F)(F)F)c3c2CCC3)cc1,-27% (inactive),
COc1ccc(C(=O)N2CCC[C@@]3(CCN(Cc4ccccc4)C3)C2)cc1,,7.94 µM (active)
CC1=C/C(=N/O)C([C@H]2C=C(C)CC(C)(C)[C@@H]2O)C(C)(C)C1 (stereo partly drawn),-8.52% [at 11.4 µM] (inactive),
Cc1ccc(-c2nc3c(=O)n(C)c4ccccc4c3o2)cc1,-0.939% (inactive),
